Our source for the growth values is PubChem BioAssay (NCI).

Structures are written as SMILES. The panel holds about 83,000 compounds, 20% with a hit somewhere; the sample as a whole holds those more often.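 Activity criterion: percent growth below 10, measured after cells in 96-well plates were exposed to a single compound concentration for 48 hours.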 Values without a mark were called inactive. Active and inactive are the calls of the source.

The first assay relates to UACC-62 melanoma. Nature of the assay: NCI-60 one-dose screen, 48 h (100 = growth as untreated, 0 = no growth, -100 = all killed). Conditions: 10 µM unless noted.
On to `CCCOc1ccc2nc(NC(=O)OC)[nH]c2c1`, for which the growth was 22.3%.

As to `COc1cccc(/C=C2\Oc3cc(OCCN4CCCC4)ccc3C2=O)c1`, the growth was 106%.

For the molecule `COc1ccc(/C=C2\Oc3cc(OCCCCN4CCCC4)ccc3C2=O)cc1`, the growth is 90.5%.

Turning to `COc1cccc(-c2nn(C(C)(C)C)cc2-c2ccnc(NCCCNS(=O)(=O)c3cccc4ccccc34)c2)c1`, the growth is 108%.

Regarding `COc1cccc(-c2nc3sccn3c2-c2ccnc(NCCCNS(=O)(=O)c3c(Cl)cccc3Cl)c2)c1`, the growth is 25.7%.

`O=C1c2cc3c(cc2-c2c1c1cc(F)c(F)cc1c(=O)n2CCCn1ccnc1)OCO3`: the growth was -61.4% (active).

`O=C(/C=C/c1cccc(Cl)c1)c1ccc(O)c(CN2CCN(c3cc4c(cc3F)c(=O)c(C(=O)O)cn4C3CC3)CC2)c1`: the growth is 34.9%.

For `CCCn1c(=O)[nH]c(N)c([C@H]2c3ccccc3Oc3[nH]c(=O)n(CCC)c(=O)c32)c1=O`, the growth was 80.6%.

In the case of `N#CCCN=Nc1c(O)[nH]c2ccc(F)cc12`, the growth is 102%.

`COc1ccc(-c2n[nH]nc2-c2csc3ccccc23)cc1OC`: the growth was 27.7%.

Turning to `COc1cc(/C=C/c2cc(O)c3cc(C(C)=O)c(=O)oc3c2)cc2c1O[C@]1(C)CC[C@@H](O)C(C)(C)[C@H]1C2`, the growth was -11.7% (active).

With `O=C(N=Nc1c(O)[nH]c2ccc(Br)cc12)c1cc(-c2ccccc2)on1`, the growth is 103%.

`CSc1nc(NCc2ccccc2)c(C#N)c(-c2cccc([N+](=O)[O-])c2)n1`: the growth was 79%.

Take `O=S(=O)(Nc1ccc(Cl)c(F)c1)c1ccc(-c2cnc(C3CC3)o2)cc1`: the growth is 24.8%.

For the molecule `CC1(C)CC[C@]2(C(=O)Nc3ccccn3)CC[C@]3(C)C(=CC[C@@H]4[C@@]5(C)C/C(=C/c6cccnc6)C(=O)C(C)(C)[C@@H]5CC[C@]43C)[C@H]2C1`, the growth is 34.1%.

As for `O=S(=O)(Nc1ccc(Br)c(Cl)c1)c1ccc(-c2cnc(C3CC3)o2)cc1`, the growth was 30.1%.

On to `C=C(C)[C@@H]1CC[C@]2(C(N)=O)CC[C@]3(C)[C@H](CC[C@@H]4[C@@]5(C)C/C(=C/c6ccco6)C(=O)C(C)(C)[C@@H]5CC[C@]43C)[C@@H]12`, for which the growth is 80.2%.

In the case of `Cc1nc2c3c(-c4ccccc4)c(-c4ccccc4)oc3ncn2n1`, the growth is 92.3%.

With `COc1cccc(-c2nn(C(C)(C)C)cc2-c2ccnc(NCCCNS(=O)(=O)c3ccc(C)cc3)c2)c1`, the growth was 107%.

Take `COc1ccc(-c2nc3ccc(-c4nc5ccc(N6CCN(c7ccc(F)cc7)CC6)cc5[nH]4)cc3[nH]2)cc1OC`: the growth is 60.6%.

As to `O=C1NC(=S)NC(=O)C1CC(=O)n1c(-c2ccccc2)nc2ccccc21`, the growth was 94.9%.

Turning to `CSc1nc(NCCN2CCOCC2)c(C#N)c(-c2cccc([N+](=O)[O-])c2)n1`, the growth is 87.4%.

Take `N#Cc1c(-c2ccc(Cl)cc2)nc(N=Nc2c(O)[nH]c3ccc(Cl)cc23)nc1N1CCOCC1`: the growth was 93.7%.

Consider `Cc1ccc(NS(=O)(=O)c2ccc(-c3cnc(C4CC4)o3)cc2)cc1C`, for which the growth was 24.1%.

For the molecule `Oc1ccccc1-c1nnc(CNc2ccc(Cl)cc2)o1`, the growth is 8.19% (active).

The subject of another assay is LOX IMVI melanoma. The assay is described as above. Conditions: 10 µM unless noted.
For `N#C/C(=C\c1ccc(-c2ccc(Cl)c(Cl)c2)o1)c1nc(-c2ccco2)cs1`, the growth is 93.9%.

With `CC(C)C1=C[C@@]23CC[C@@H]4[C@](C)(CCC[C@@]4(C)C(=O)N4CCCNCC4)[C@H]2C[C@@H]1[C@H]1C(=O)CCC(=O)[C@H]13`, the growth was 92.1%.

Regarding `COc1ccc(CCNc2nc(SC)nc(-c3cccc([N+](=O)[O-])c3)c2C#N)cc1OC`, the growth is 88.6%.

Turning to `Cc1cc(NS(=O)(=O)c2ccc(-c3cnc(C4CC4)o3)cc2)ccc1Cl`, the growth was 46.5%.

Turning to `COc1ccc(-c2cc(C(=O)N=Nc3c(O)[nH]c4ccc(Br)cc34)no2)cc1`, the growth is 96%.

Take `CCCOc1cc2ccccc2cc1C(=O)Nc1nc(NC)c2c(ccc3nccc32)[nH]1`: the growth was -81% (active).

With `CCCCN(CCCC)CCCn1c(-c2ccccc2)ccc1-c1ccccc1`, the growth was 68.7%.

For the molecule `Cc1nc2ccccc2n1C(=O)C[C@@H]1NC(=S)NC1=O`, the growth is 95.3%.

As to `N#CCCN=Nc1c(O)[nH]c2ccc([N+](=O)[O-])cc12`, the growth is 90.3%.

Consider `Cc1cc(N2CCOCC2)nc(NCc2cc(Nc3ccnc4cc(Cl)ccc34)ccc2F)n1`, for which the growth was -68.4% (active).

For `Nc1n[nH]c2ccc([C@@H]3Nc4cc5c(cc4[C@H]4C6CCC(C6)[C@@H]34)C(=O)NC5)cc12` (stereo partly drawn), the growth is 18.2%.

For the molecule `c1ccc(-c2c(-c3ccccc3)[n+](Cc3ccc4ccccc4c3)c(-c3ccc(-c4nc5ccccc5s4)cc3)n2Cc2ccc3ccccc3c2)cc1`, the growth was -98.3% (active).

For the molecule `C=CC(=O)Nc1cccc(-c2nc(SC)nc(NCc3ccccc3)c2C#N)c1`, the growth is 65.8%.

Turning to `CCCOc1ccc2nc(NC(=O)OC)[nH]c2c1`, the growth was 24.4%.

Consider `COc1cccc(/C=C2\Oc3cc(OCCN4CCCC4)ccc3C2=O)c1`, for which the growth is 76.1%.

Regarding `COc1ccc(/C=C2\Oc3cc(OCCCCN4CCCC4)ccc3C2=O)cc1`, the growth is -84.7% (active).

Consider `COc1cccc(-c2nn(C(C)(C)C)cc2-c2ccnc(NCCCNS(=O)(=O)c3cccc4ccccc34)c2)c1`, for which the growth was 99.8%.

On to `COc1cccc(-c2nc3sccn3c2-c2ccnc(NCCCNS(=O)(=O)c3c(Cl)cccc3Cl)c2)c1`, for which the growth is 54.1%.

As for `O=C1c2cc3c(cc2-c2c1c1cc(F)c(F)cc1c(=O)n2CCCn1ccnc1)OCO3`, the growth is -20.4% (active).

For the molecule `O=C(/C=C/c1cccc(Cl)c1)c1ccc(O)c(CN2CCN(c3cc4c(cc3F)c(=O)c(C(=O)O)cn4C3CC3)CC2)c1`, the growth was 11.7%.

Regarding `CCCn1c(=O)[nH]c(N)c([C@H]2c3ccccc3Oc3[nH]c(=O)n(CCC)c(=O)c32)c1=O`, the growth was 64.8%.

Consider `N#CCCN=Nc1c(O)[nH]c2ccc(F)cc12`, for which the growth is 94.5%.

As to `COc1ccc(-c2n[nH]nc2-c2csc3ccccc23)cc1OC`, the growth is 24.2%.

In the case of `COc1cc(/C=C/c2cc(O)c3cc(C(C)=O)c(=O)oc3c2)cc2c1O[C@]1(C)CC[C@@H](O)C(C)(C)[C@H]1C2`, the growth was 18.8%.

Turning to `O=C(N=Nc1c(O)[nH]c2ccc(Br)cc12)c1cc(-c2ccccc2)on1`, the growth is 94.8%.

`CSc1nc(NCc2ccccc2)c(C#N)c(-c2cccc([N+](=O)[O-])c2)n1`: the growth is 92.1%.

As to `O=S(=O)(Nc1ccc(Cl)c(F)c1)c1ccc(-c2cnc(C3CC3)o2)cc1`, the growth is 40.3%.

For the molecule `CC1(C)CC[C@]2(C(=O)Nc3ccccn3)CC[C@]3(C)C(=CC[C@@H]4[C@@]5(C)C/C(=C/c6cccnc6)C(=O)C(C)(C)[C@@H]5CC[C@]43C)[C@H]2C1`, the growth is 14.9%.

For the molecule `O=S(=O)(Nc1ccc(Br)c(Cl)c1)c1ccc(-c2cnc(C3CC3)o2)cc1`, the growth is 43.7%.

On to `C=C(C)[C@@H]1CC[C@]2(C(N)=O)CC[C@]3(C)[C@H](CC[C@@H]4[C@@]5(C)C/C(=C/c6ccco6)C(=O)C(C)(C)[C@@H]5CC[C@]43C)[C@@H]12`, for which the growth is 88.4%.

As to `Cc1nc2c3c(-c4ccccc4)c(-c4ccccc4)oc3ncn2n1`, the growth is 90.7%.

For `COc1cccc(-c2nn(C(C)(C)C)cc2-c2ccnc(NCCCNS(=O)(=O)c3ccc(C)cc3)c2)c1`, the growth is 99.5%.

For `COc1ccc(-c2nc3ccc(-c4nc5ccc(N6CCN(c7ccc(F)cc7)CC6)cc5[nH]4)cc3[nH]2)cc1OC`, the growth is 37.1%.

Turning to `O=C1NC(=S)NC(=O)C1CC(=O)n1c(-c2ccccc2)nc2ccccc21`, the growth is 88.7%.

On to `CSc1nc(NCCN2CCOCC2)c(C#N)c(-c2cccc([N+](=O)[O-])c2)n1`, for which the growth was 95.9%.

As to `N#Cc1c(-c2ccc(Cl)cc2)nc(N=Nc2c(O)[nH]c3ccc(Cl)cc23)nc1N1CCOCC1`, the growth was 83.2%.

With `Cc1ccc(NS(=O)(=O)c2ccc(-c3cnc(C4CC4)o3)cc2)cc1C`, the growth is 39.4%.

On to `Oc1ccccc1-c1nnc(CNc2ccc(Cl)cc2)o1`, for which the growth was 7.71% (active).
